# From PubChem BioAssay
# Active and inactive are the calls of the source. Unless noted, no stated cut-off is given here; in the data, active means inhibition above about 80%; inactive means the rest.
# Tests used:
# [1] = growth inhibition, single agent or in combination, cell-based, chromothripsis tumors, cisplatin or BGB combos (AID 1671449); conditions: LFS_MB_P medulloblastoma cells;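 further: cells exposed for 96 hours; 0% = vehicle DMSO and 100% = killing by high DMSO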
# [2] = growth inhibition, single agent and combos, cell-based, chromothripsis tumors, cisplatin or BGB combos (AID 1671450); conditions: HDN33 neuroblastoma cells, stronger effect = higher value;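 further: cells exposed to compound for four days; 0% = vehicle DMSO and 100% = cell killing by high DMSO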
# [3] = growth inhibition, single agents and combos, ICB984, cell-based, cisplatin or BGB combos, synergistic combos for chromothripsis tumors (AID 1671451; call rule not given here;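 further: cells exposed for 96 hours before readout; 0% = vehicle DMSO and 100% = killing by high DMSO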); conditions: ICB984 medulloblastoma cells, drug combinations, stronger effect = higher value
# [4] = growth inhibition, single agents and combos, LFS_MB_1R, cell-based, cisplatin or BGB combos, synergistic combos for chromothripsis tumors (AID 1671452); conditions: LFS_MB_1R medulloblastoma cells, stronger effect = higher value;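 further: cells exposed for 96 hours before readout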
# [5] = growth inhibition, single agents and combos, HTB85, cell-based, BGB or cisplatin IC20 combos, synergistic combos for chromothripsis tumors (AID 1671453); conditions: HTB85 osteosarcoma cells, drug combinations, stronger effect = higher value;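 further: cells exposed for 96 hours before readout; 0% = vehicle DMSO and 100% = high DMSO killing control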
# [6] = growth inhibition, single agents and combos, CRL2098, cell-based, BGB or cisplatin IC20 combos, synergistic combos for chromothripsis tumors (AID 1671454); conditions: CRL2098 osteosarcoma cells, drug combinations, stronger effect = higher value;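 further: cells exposed for 96 h before readout; 0% = vehicle DMSO and 100% = killing by high DMSO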
# [7] = growth inhibition, single agents and combos, HD-MB03, cell-based, BGB or cisplatin IC20 combos, synergistic combos for chromothripsis tumors (AID 1671455; in the data active means inhibition above about 83%;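 further: 0% = vehicle DMSO and 100% = high DMSO as cytotoxic control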); conditions: HD-MB03 medulloblastoma cells, stronger effect = higher value
# [8] = growth inhibition, single agents and combos, UWB1.289, cell-based, BGB or cisplatin combos, synergistic combos for chromothripsis tumors (AID 1671456); conditions: UWB1.289 ovarian carcinoma cells, stronger effect = higher value;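 further: cells exposed to compound for four days; 0% = vehicle DMSO and 100% = killing by high DMSO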
# [9] = growth inhibition, single agents and combos, LFS_MB_2R, cell-based, cisplatin combos, synergistic combos for chromothripsis tumors (AID 1671457); conditions: LFS_MB_2R medulloblastoma cells, stronger effect = higher value;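 further: cells exposed to compound for four days before readout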
# [10] = growth inhibition, MDA-MB-436, cell-based, BGB or cisplatin combos, synergistic combos for chromothripsis tumors (AID 1671458; call rule not given here;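 further: cells exposed for 96 hours; 0% = vehicle DMSO and 100% = killing by high DMSO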); conditions: MDA-MB-436 breast carcinoma growth inhibition, drug combinations, stronger effect = higher value
# [11] = UWB1.289_BRCA1 ovarian cancer growth, cell-based, BGB or cisplatin combinations (AID 1671459); conditions: UWB1.289 BRCA1 ovarian carcinoma, drug combinations, stronger effect = higher value
# [12] = drug combination toxicity in non-malignant astrocytes – cell-based, BGB or cisplatin IC20 combos, cytotoxicity control for chromothriptic childhood tumor combination screen (AID 1671460); conditions: Human astrocytes, viability inhibition, drug combinations, at 0.5 µM, stronger effect = higher value;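 further: cells exposed to compounds for 96 hours before viability readout; 0% = vehicle and 100% = killing control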
# [13] = BT084 cell growth, single and combined drugs, ICGC_MB145, cisplatin and BGB IC40 combos (AID 1671461); conditions: BT084 medulloblastoma cells, drug combinations, stronger effect = higher value;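 further: cells exposed to drugs for 96 hours; 0% = vehicle DMSO and 100% = high DMSO full killing control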
# [14] = RCMB18 cell growth, single agent and combined, cisplatin and BGB IC40 combos (AID 1671462); conditions: RCMB18 medulloblastoma cells, stronger effect = higher value;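 further: cells exposed to compound for four days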
# [15] = CRL1545 cell growth, single agent and combined, cisplatin and BGB IC20 combos (AID 1671464); conditions: CRL1545 osteosarcoma cells, stronger effect = higher value;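 further: cells exposed to compound for 96 hours before readout; 0% = vehicle DMSO and 100% = high DMSO killing control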
# [16] = at 0.5 µM, stronger effect = higher value
# [17] = measured here: combination with BGB IC20, at 0.005 µM
# [18] = measured here: combination with BGB IC40, at 0.005 µM
# [19] = measured here: combination with BGB IC40, at 0.05 µM
# [20] = measured here: combination with cisplatin, at 0.5 µM, stronger effect = higher value
# [21] = measured here: combination with cisplatin, at 5 µM, stronger effect = higher value
# [22] = measured here: with BGB IC20 combination, at 0.5 µM
# [23] = measured here: with cisplatin IC20 combination, at 0.5 µM
# [24] = measured here: 5 uM single agent, at 5 µM
# [25] = measured here: combination with cisplatin, at 0.5 µM
# [26] = measured here: combination with cisplatin, at 5 µM
# [27] = measured here: with BGB IC20, at 0.5 µM
# [28] = measured here: with BGB IC20, at 5 µM
# [29] = measured here: with cisplatin IC20, at 0.5 µM
# [30] = measured here: with cisplatin IC20, at 5 µM
# [31] = measured here: combination with BGB at IC20, at 0.5 µM
# [32] = measured here: combination with cisplatin at IC20, at 0.5 µM
# [33] = measured here: combo with BGB at IC20, at 0.5 µM
# [34] = measured here: combo with cisplatin at IC20, at 0.5 µM
# [35] = measured here: inhibition with BGB combination, at 0.05 µM
# [36] = measured here: inhibition with cisplatin combination, at 0.05 µM
# [37] = measured here: BGB combination, at 0.5 µM
# [38] = measured here: BGB combination, at 5 µM
# [39] = measured here: cisplatin combination, at 0.5 µM
# [40] = measured here: cisplatin combination, at 5 µM
# [41] = BGB combination, concentration series, at 5 µM
# [42] = cisplatin combination, concentration series, at 5 µM
# [43] = measured here: combo with BGB IC20
# [44] = measured here: combo with cisplatin IC20
# [45] = cisplatin combination, at 0.5 µM
# [46] = measured here: BGB IC40 combination 0.05 uM, at 0.05 µM
# [47] = measured here: BGB IC40 combination, at 0.05 µM
compound,measurement,setting,value
O=C(CCSc1nc2ccccc2c(=O)[nH]1)NC1CCC(c2nnc(-c3ccccc3)o2)CC1 (stereo unspecified),inhibition,[1]; [16],-18.8% (inactive)
same,inhibition,[1]; [17],-14.4%
same,inhibition,[1]; [18],-25.3%
same,inhibition,[1]; [19],-55.5%
same,inhibition,[1]; [20],-16.2%
same,inhibition,[1]; [21],-49.7%
same,inhibition,"[2]; BGB combo, at 5 µM",11.8%
same,inhibition,[2]; at 0.5 µM,16.1% (inactive)
same,inhibition,"[2]; cisplatin combo, at 5 µM",29.6%
same,inhibition,[2]; [22],8.27%
same,inhibition,[2]; [23],21.3%
same,inhibition,"[2]; single agent, at 5 µM",32.4%
same,inhibition,"[3]; BGB IC20 combo, at 0.005 µM",-2.22%
same,inhibition,"[3]; BGB IC40 combo, at 0.005 µM",-49.4%
same,inhibition,"[3]; BGB IC40 combo, at 0.05 µM",-27.2%
same,inhibition,[3]; at 0.5 µM,-25.5% (inactive)
same,inhibition,"[3]; cisplatin combo, at 0.05 µM",-31.8%
same,inhibition,"[3]; cisplatin combo, at 0.5 µM",-22.3%
same,inhibition,"[3]; cisplatin combo, at 5 µM",-10.9%
same,inhibition,[3]; [24],-18.3%
same,inhibition,[4]; at 0.5 µM,-14.6% (inactive)
same,inhibition,[4]; [19],6.03%
same,inhibition,[4]; [25],-5.82%
same,inhibition,[4]; [26],-21.2%
same,inhibition,[5]; at 0.5 µM,2.93% (inactive)
same,inhibition,[5]; [27],-9.32%
same,inhibition,[5]; [28],-14.4%
same,inhibition,[5]; [29],5.46%
same,inhibition,[5]; [30],-13.6%
same,inhibition,"[5]; single agent, at 5 µM",0.754%
same,inhibition,[6]; at 0.5 µM,-30.9% (inactive)
same,inhibition,[6]; [31],-25.3%
same,inhibition,[6]; [32],-55.1%
same,inhibition,[7]; at 0.5 µM,5.94% (inactive)
same,inhibition,[7]; [33],-6.25%
same,inhibition,[7]; [34],23%
same,inhibition,[8]; at 0.5 µM,10.2% (inactive)
same,inhibition,[8]; [35],-3.32%
same,inhibition,[8]; [36],13%
same,inhibition,[9]; at 0.5 µM,-3.45% (inactive)
same,inhibition,[9]; [25],-13.5%
same,inhibition,[9]; [26],-4.17%
same,inhibition,[10]; at 0.5 µM,4.84% (inactive)
same,inhibition,[10]; [37],-2.01%
same,inhibition,[10]; [38],-13.2%
same,inhibition,[10]; [39],5.45%
same,inhibition,[10]; [40],-2.11%
same,inhibition,[11]; [41],9.22%
same,inhibition,[11]; at 0.5 µM,8.17% (inactive)
same,inhibition,[11]; [42],-16.8%
same,inhibition,[12],41.8% (inactive)
same,inhibition,[12]; [43],31.3%
same,inhibition,[12]; [44],43.3%
same,inhibition,[13]; at 0.5 µM,-6.61% (inactive)
same,inhibition,[13]; [45],-27.5%
same,inhibition,"[13]; cisplatin combination, at 5 µM",2.51%
same,inhibition,[13]; [46],-56.9%
same,inhibition,"[13]; single agent, at 5 µM",-15.2%
same,inhibition,[14]; at 0.5 µM,-4.49% (inactive)
same,inhibition,"[14]; cisplatin combo, at 5 µM",16.1%
same,inhibition,[14]; [47],-6.16%
same,inhibition,[14]; [25],22.5%
same,inhibition,"[14]; single agent, at 5 µM",-14.1%
same,inhibition,[15]; at 0.5 µM,-21.1% (inactive)
same,inhibition,[15]; [22],-27%
same,inhibition,[15]; [23],-20%
same,inhibition,"[15]; single agent, at 0.05 µM",24.5%
same,inhibition,"[15]; single agent, at 5 µM",-45%
Cc1c(Br)cc(NCC(=O)N/N=C/c2cc([N+](=O)[O-])ccc2O)cc1Br,inhibition,[1]; [16],4.38% (inactive)
same,inhibition,[1]; [17],-17.6%
same,inhibition,[1]; [18],-32.2%
same,inhibition,[1]; [19],-25.9%
same,inhibition,[1]; [20],-13.3%
same,inhibition,[1]; [21],49.2%
same,inhibition,"[2]; BGB combo, at 5 µM",40.5%
same,inhibition,[2]; at 0.5 µM,-0.34% (inactive)
same,inhibition,"[2]; cisplatin combo, at 5 µM",36.1%
same,inhibition,[2]; [22],-9.6%
same,inhibition,[2]; [23],14.3%
same,inhibition,"[2]; single agent, at 5 µM",47.8%
same,inhibition,"[3]; BGB IC20 combo, at 0.005 µM",-14%
same,inhibition,"[3]; BGB IC40 combo, at 0.005 µM",-19.6%
same,inhibition,"[3]; BGB IC40 combo, at 0.05 µM",-0.825%
same,inhibition,[3]; at 0.5 µM,-30.2% (inactive)
same,inhibition,"[3]; cisplatin combo, at 0.05 µM",-3.64%
same,inhibition,"[3]; cisplatin combo, at 0.5 µM",-27.9%
same,inhibition,"[3]; cisplatin combo, at 5 µM",-29.5%
same,inhibition,[3]; [24],-33%
same,inhibition,[4]; at 0.5 µM,-22.2% (inactive)
same,inhibition,[4]; [19],-11.7%
same,inhibition,[4]; [25],-16.8%
same,inhibition,[4]; [26],13.4%
same,inhibition,[5]; at 0.5 µM,-6.09% (inactive)
same,inhibition,[5]; [27],-1.02%
same,inhibition,[5]; [28],19.1%
same,inhibition,[5]; [29],-24.4%
same,inhibition,[5]; [30],5.29%
same,inhibition,"[5]; single agent, at 5 µM",37.4%
same,inhibition,[6]; at 0.5 µM,-42.4% (inactive)
same,inhibition,[6]; [31],-43.9%
same,inhibition,[6]; [32],-25%
same,inhibition,[7]; at 0.5 µM,-7.25% (inactive)
same,inhibition,[7]; [33],1.43%
same,inhibition,[7]; [34],-13.4%
same,inhibition,[8]; at 0.5 µM,5% (inactive)
same,inhibition,[8]; [35],-18.4%
same,inhibition,[8]; [36],-10.8%
same,inhibition,[9]; at 0.5 µM,-13% (inactive)
same,inhibition,[9]; [25],-18.6%
same,inhibition,[9]; [26],-37.8%
same,inhibition,[10]; at 0.5 µM,-18.5% (inactive)
same,inhibition,[10]; [37],-10.2%
same,inhibition,[10]; [38],25.8%
same,inhibition,[10]; [39],-39%
same,inhibition,[10]; [40],38.4%
same,inhibition,[11]; [41],59.1%
same,inhibition,[11]; at 0.5 µM,2.01% (inactive)
same,inhibition,[11]; [42],60.8%
same,inhibition,[12],9.92% (inactive)
same,inhibition,[12]; [43],11.5%
same,inhibition,[12]; [44],17.7%
same,inhibition,[13]; at 0.5 µM,-9.67% (inactive)
same,inhibition,[13]; [45],-1.86%
same,inhibition,"[13]; cisplatin combination, at 5 µM",27.3%
same,inhibition,[13]; [46],-3.3%
same,inhibition,"[13]; single agent, at 5 µM",6.62%
same,inhibition,[14]; at 0.5 µM,-19% (inactive)
same,inhibition,"[14]; cisplatin combo, at 5 µM",25.8%
same,inhibition,[14]; [47],-28.4%
same,inhibition,[14]; [25],22%
same,inhibition,"[14]; single agent, at 5 µM",8.19%
same,inhibition,[15]; at 0.5 µM,-4.87% (inactive)
same,inhibition,[15]; [22],-10.5%
same,inhibition,[15]; [23],-4.39%
same,inhibition,"[15]; single agent, at 0.05 µM",-22.9%
same,inhibition,"[15]; single agent, at 5 µM",44.6%
